Experimental data taken from PubChem BioAssay AID1117319 (Southern Research Institute, 2015).
Several values for one entry are separate records, joined by “and”; a condition that tells them apart may be missing. Equal entries are not always repeated. In all, about 260,000 compounds went through this assay and about 1,500 (0.58%) were called active. Inconclusive results (about 5%) are left out.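 How the source made its calls: active means inhibition above a set limit at one or more doses, reproduced on every date tested; inconclusive means results disagree between test dates, or hit never tested in dose response; inactive means the rest.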 These entries were drawn from the full list. Potency and affinity values are given separately.

What follows are compounds tested against Virion infectivity factor (Human immunodeficiency virus type 1 group M subtype B (isolate BH10)) + Virion infectivity factor (Human immunodeficiency virus type 1 group M subtype B (isolate BRU/LAI)) + Virion infectivity factor (Human immunodeficiency virus type 1 group M subtype B (isolate PCV12)) + Virion infectivity factor (Human immunodeficiency virus type 1 group M subtype B (isolate HXB2)) + DNA dC->dU-editing enzyme APOBEC-3G (Homo sapiens) (UniProt P69720+P69721+P69722+P69723+Q9HC16) (assay: inhibitors of Vif binding to APOBEC3G peptide, primary screen, biochemical, TR-FRET, GST-Vif 1-94, biotin-A3G peptide, dose response retest (AID 1117319;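 further: Vif residues 1-94 fused to GST binding biotinylated APOBEC3G peptide 110-148; 0% = full assay without inhibitor and 100% = GST in place of GST-Vif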)). Conditions: hits give high values.

inhibition, inactive:
Cc1ccc(Oc2ccccc2/C=C/C(=O)O)cc1 7.01%
CC(C)(C)C1CCc2onc(C(=O)Nc3ccc(F)cc3F)c2C1 (stereo unspecified) 2.83%
Cc1ccc(NC(=O)c2noc3c2CCC3)cc1C -3.45%
CC(=O)c1ccc(NC(=O)c2noc3c2CCC3)cc1 -4.79%
COC(=O)c1ccccc1NC(=O)c1noc2c1CCCC2 3.34%
O=C(Nc1ccccc1C(=O)N1CCOCC1)c1noc2c1CCCC2 -4.02%
COc1cc(NC(=O)c2noc3c2CCCC3)c(OC)cc1Cl 11.1%
COC(=O)c1ccccc1NC(=O)c1noc2c1CC(C(C)(C)C)CC2 (stereo unspecified) -0.63%
COc1ccc(Cl)cc1NC(=O)c1noc2c1CCCC2 -11.1%
CCS(=O)(=O)c1ccc(-c2csc(-c3ccc(Cl)cc3)n2)c(Cl)c1Cl 2.97%
CN(CCCNC(=O)CCCOc1cc(=O)n(C)c2ccccc12)Cc1ccccc1 4.88%
CN(C)C(CNC(=O)c1cccc(S(=O)(=O)NCc2ccccc2)c1)c1ccco1 (stereo unspecified) 0.14%
O=C(CC1SC(N2CCCC2)=NC1=O)Nc1ccc(C(=O)NCc2ccc(F)cc2)cc1 (stereo unspecified) 4.94%
COc1cc(OC)cc(-n2nnnc2SCC(=O)NCc2cccs2)c1 6.88%
O=C(O)CCCCCNS(=O)(=O)/C=C/c1ccccc1 1.37%
CCN(CC(=O)Nc1ccc(NC(C)=O)cc1)C(=O)/C=C/c1c(C)nn(-c2ccc(F)cc2)c1Cl 0.81%
COC(=O)c1ccccc1NC(=S)NC(=O)C1CCCCC1 -4.52%
COC(=O)c1ccccc1NC(=S)NC(=O)C1CC1 0.95%
COc1cc(NCCCCC(C)N)c2nccc(C)c2c1 (stereo unspecified) 9.33%
COc1cc(NCc2ccccc2O)c2ncccc2c1 3.48%
CCOC(=O)c1ccc(Oc2nc(N(C)C)nc(N3CCOCC3)n2)cc1 -15.9%
CN1CCN(c2nnc(-c3ccc(Cl)cc3)c3ccccc23)CC1 3.71%
Cc1ccc(C)c(/C=N/n2cc(-c3ccccc3)[nH]c2=S)c1 -9.36%
Cc1ccc(-c2cc(-c3ccc(F)cc3)c(C#N)c(N)n2)o1 18.2%
Cc1ccc(-c2cc(-c3ccc(C)o3)nc(N)c2C#N)cc1 27.2%
Cc1ccc(-c2cc(-c3ccc(Cl)cc3)c(C#N)c(N)n2)o1 24.5%
Cc1cc(-c2ccc(Cl)cc2)c(C#N)c(N)n1 -1.08%
Cc1ccc(CNC(=O)c2ccc(CN3CCOCC3)cc2)cc1 32.3%
Cc1[nH]c2ccccc2c1C(=O)NS(=O)(=O)Nc1ccc(Cl)cc1 12.1%
CN(C)S(=O)(=O)c1ccc(C(=O)Nc2nnc(-c3cccs3)o2)cc1 27.3%
O=C(Nc1ccc(N2CCN(C(=O)c3ccc(Cl)cc3)CC2)cc1)c1ccc(Br)o1 10.6% and 6.22%
CCOC(=O)c1c(NC(=O)Cc2cccs2)sc2c1CCCC2 -5.96%
COC(=O)c1c(NC(=O)Cc2cccs2)sc2c1CCCC2 29.5%
O=c1c2cc(N3CCOCC3)ccc2[nH]c(=S)n1Cc1ccc(Cl)cc1 -2.52%
O=c1c2cc(N3CCOCC3)ccc2[nH]c(=S)n1CCN1CCCC1 12.5%
CCCCn1c(=S)[nH]c2ccc(N3CCOCC3)cc2c1=O -3.86%
O=c1c2cc(N3CCOCC3)ccc2[nH]c(=S)n1Cc1ccccc1Cl -15.9%
CN(C)C(CNS(=O)(=O)c1ccc(F)cc1)c1cccnc1 (stereo unspecified) -1.58%
CN(C)S(=O)(=O)c1ccc(Cl)c(C(=O)NNC(=O)c2ccc3c(c2)OCO3)c1 -8.17%
Cc1ccsc1C(=O)NC(C)c1ccc2c(c1)OCO2 (stereo unspecified) 0.99%
CCSc1nnc(Nc2ccc(C)cc2)s1 1.17%
CC(C)C12CN3CC(C(C)C)(CN(C1)C3c1ccc3c(c1)OCO3)C2=O (stereo unspecified) 2.83%
Cc1ccc2oc(-c3ccc(NC(=O)c4ccncc4)cc3O)nc2c1 -2%
O=C(COC(=O)c1ccc(S(=O)(=O)C(F)F)cc1)Nc1cccnc1Cl 10.1%
Cc1cc(C)n2nc(SCC(=O)N3CCC(C(=O)O)CC3)nc2n1 0.2%
Cc1cccc(OCc2nnc(NC(=O)Cc3cccs3)s2)c1 -15.6%
Clc1ccccc1Oc1cnc2ccccc2n1 31.7%
COc1ccc(-c2oc3c(CC=C(C)C)c(O[C@@H]4O[C@H](CO)[C@@H](O)[C@H](O)[C@H]4O)cc(O)c3c(=O)c2O[C@@H]2O[C@@H](C)[C@H](O)[C@@H](O)[C@H]2O)cc1 0.27%
O=c1c(O[C@@H]2O[C@H](CO)[C@@H](O)[C@H](O)[C@H]2O)c(-c2ccc(O)c(O)c2)oc2cc(O)cc(O)c12 -5.92%
C[C@@H]1O[C@@H](OC[C@H]2O[C@@H](Oc3c(-c4ccc(O)c(O)c4)oc4cc(O)cc(O)c4c3=O)[C@H](O)[C@@H](O)[C@@H]2O)[C@H](O)[C@H](O)[C@H]1O -12%
O=c1c(OC2OC(CO)C(O)C(O)C2O)c(-c2ccc(O)c(O)c2)oc2cc(O)cc(O)c12 (stereo unspecified) -4.71%
CN(C)C(CNC(=O)CCc1c[nH]c2ccccc12)c1ccccc1 (stereo unspecified) 0.02%
O=C(COC(=O)C1CCN(S(=O)(=O)c2cccs2)CC1)Nc1ccccc1 -2.54%
CCN(Cc1ccccc1)C(=O)Cn1c(C(C)O)nc2ccccc21 (stereo unspecified) -14.7%
CC(=O)OC1C(OC(C)=O)C2C(C)CC3OC(=O)C(C)C3CC2(C)C1OC(C)=O (stereo unspecified) 1.67%
COc1ccc(C(OCC(O)CNCCc2ccc(S(N)(=O)=O)cc2)c2ccc(OC)cc2)cc1 (stereo unspecified) -0.36%
CC(=O)c1ccc(-n2c(CCC(=O)O)ccc2-c2cccs2)cc1 7.93%
Cc1ccc(-n2c(CCC(=O)O)ccc2-c2cccs2)cc1 9.93%
Cc1c(C(=O)Nc2ccccc2-c2ccccc2)cccc1[N+](=O)[O-] 22.9%
Cc1ccccc1CNC(=O)c1ccc(Cl)c([N+](=O)[O-])c1 3.74%
Cc1nn(C)cc1CNC(=O)c1cccc(Cl)c1 0.88%
COCC(C)OC(=O)c1c(N)n(-c2ccc(OC)c(OC)c2)c2nc3ccccc3nc12 (stereo unspecified) 7.95%
COc1cc(/C=C/C(=O)OCC(=O)Nc2ccc3c(c2)OCCO3)ccc1OCC#N -0.31%
N#CC1=C2C=Cc3ccccc3N2CCCC1=O 6.87%
COC(=O)C(C)Sc1nnc(Cc2cc(=O)[nH]c(=O)[nH]2)n1-c1ccc(OC)cc1 (stereo unspecified) 7.85%
Cc1ccc(C)c(-n2c(Cc3cc(=O)[nH]c(=O)[nH]3)nnc2SC(C)C)c1 71.3%
Cn1c(=O)c2c(nc(CN3CCN(C(=O)c4ccco4)CC3)n2Cc2cccc(Cl)c2)n(C)c1=O 7.79%
COc1ccccc1OCC(=O)N1CCCC(Nc2cccc(F)c2)C1 (stereo unspecified) -1.81%
COCC(=O)n1nc(-c2ccccc2)nc1NCc1ccc(N(C)C)cc1 -5.23%
Cc1cc(C)n(CC(=O)N2CCc3ccccc32)c(=O)c1C#N -19.3%
Cc1cc(O)ccc1C1(c2ccc(O)cc2C)OC(=O)c2ccccc21 -0.95%
O=C1OC2(c3ccccc31)c1ccccc1-c1ccccc12 -7.13%
Cc1cccc(NC(=O)CN2CCN(C(=O)c3oc4c(Cl)cccc4c3C)CC2)c1C -10%
Cc1cccc(Nc2nc(N)c([N+](=O)[O-])c(N3CC(C)OC(C)C3)n2)c1 (stereo unspecified) -1.71%
COC(Cc1n[nH]c(=S)n1-c1ccc(Cl)cc1)OC -7.57%
COC(Cc1nnc(SC)n1-c1ccccc1)OC 6.71%
Cc1ccc(C2N(c3ccccc3)C(=S)N3CCCN23)cc1 (stereo unspecified) 19.3%
O=C(O)c1cc(NS(=O)(=O)c2ccc3ccccc3c2)ccc1O -12.2%
O=C(O)c1cc(S(=O)(=O)O)cc(Nc2c3ccccc3nc3ccccc23)c1O 5.42%
Nc1ccc(C(=O)Nc2ccc3c(O)cc(S(=O)(=O)O)cc3c2)cc1 29.1%
O=C(O)c1cc2cc(S(=O)(=O)O)ccc2cc1O 26.7%
CC(=O)Nc1ccc2c(O)cc(S(=O)(=O)O)cc2c1 19.9%
Nc1ccc(C(=O)Nc2ccc3cc(S(=O)(=O)O)ccc3c2)cc1 7.06%
O=S(=O)(O)c1ccc(O)c2cc(Nc3ccccc3)ccc12 -8.31%
COc1ccccc1Nc1ccc2c(O)cc(S(=O)(=O)O)cc2c1 15.2%
COc1ccccc1CNC(=O)CNC(=O)Cn1cnc2ccccc2c1=O 8.94%
COC(=O)c1c(NC(=O)C2(C)Cc3ccccc3C(=O)O2)sc2c1CCCC2 (stereo unspecified) 20.6%
O=C(Nc1nnc(Cc2ccccc2)s1)C1CCC1 6.12%
NC(=O)CN(N=Nc1cccc([N+](=O)[O-])c1)c1cccc([N+](=O)[O-])c1 10.3%
COc1ccccc1C(=O)NC(CCSC)C(=O)NNC(=O)c1ccc(F)cc1 (stereo unspecified) -6.52%
CCCN(C(=O)c1cc(S(=O)(=O)N(C)c2ccc(OCC)cc2)ccc1C)C1CCS(=O)(=O)C1 (stereo unspecified) 2.41%
